In the library only some 0.78% were active in any assay of this set; here they are far more common.
PKA-R1A act: activates the PKA-R1A holoenzyme complex; PKA-R1A dissociation, Cy5-IP20 fluorescence polarization; scaled: DMSO 0%, 113 µM cGMP 100%; activation, % at 11.4 µM; 340,000 compounds, 0.083% hits;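 active means percent activation above the mean of all tested compounds plus 3 SD, cut at about 19% in these data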;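 further: higher means more PKAc released from R1A so a rise in polarization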
JMJD2C inh: blocks human GASC-1 demethylase activity; inhibition, % at 2.35 µM; 330,000 compounds, 0.069% hits; Q9H3R0; AID 2099; GST-JMJD2C(1-420) H3K9me3 demethylation, DELFIA europium;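 active means more than half of a compound's replicate wells show inhibition beyond 50%, single wells judged on their own value; inconclusive means some, but no more than half, of replicates pass 50% inhibition; inactive means no replicate passes 50% inhibition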;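 further: signal counts dimethyl H3K9 product captured on neutravidin plate; 0% = median of DMSO wells and 100% = 0.3 times that DMSO median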
Target sequence (Q9H3R0 1-420 limits assumed): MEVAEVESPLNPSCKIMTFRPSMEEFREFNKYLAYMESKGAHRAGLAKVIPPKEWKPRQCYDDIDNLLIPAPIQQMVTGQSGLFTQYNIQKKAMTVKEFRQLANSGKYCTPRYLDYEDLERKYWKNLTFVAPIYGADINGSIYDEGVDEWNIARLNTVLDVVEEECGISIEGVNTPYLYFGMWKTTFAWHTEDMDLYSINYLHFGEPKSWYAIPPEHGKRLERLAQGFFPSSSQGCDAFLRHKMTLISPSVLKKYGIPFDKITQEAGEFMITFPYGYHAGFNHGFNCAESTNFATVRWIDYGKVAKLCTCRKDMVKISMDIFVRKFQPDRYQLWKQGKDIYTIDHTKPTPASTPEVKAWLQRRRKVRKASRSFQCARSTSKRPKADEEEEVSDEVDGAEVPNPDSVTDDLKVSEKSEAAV
V-ATPase pHluor: yeast V-ATPase proton transport regulation by pHLuorin; S. cerevisiae, pHLuorin cytosolic pH fluorescence; response, % at 10 µM; 350,000 compounds, 0.37% hits; in the data active means response mostly above about 7.3%, no sharp cut-off; inactive means mostly below about 5.4%; further: actives read high
Yeast superoxide: caloric restriction mimetics inhibiting age-related superoxide in yeast | S. cerevisiae aged cells, superoxide DHE fluorescence; stronger effect = lower value | superoxide response (% of plate mean), % at 10 µM | 330,000 compounds, 0.18% hits | AID 2690;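 active means superoxide response under a set limit, about three screen SD below normal, cut at about 65% in these data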;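 further: yeast aged for seven days with compound at 30 °C before DHE staining; 100% = average MFI of all compound-treated wells on the plate with controls excluded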
PKA-R2B act: PKA-R2B complex activation; PKA-R2B holoenzyme dissociation, Cy5-IP20 fluorescence polarization; R2B truncated from residue 108, S112A mutant; 0% DMSO only, 100% 113 µM cGMP; activation, % at 11.4 µM; 340,000 compounds, 0.079% hits;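 active means activation above a cutoff set at the mean over all compounds plus 3 SD, cut at about 18% in these data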;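 further: higher means more holoenzyme dissociation and a rise in polarization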
PolyA inhibitor: inhibitors of polyadenylation in S. cerevisiae. S. cerevisiae SKY197-pL101 polyadenylation reporter, beta-gal luminescence; efflux-impaired pdr1/pdr3 knockout yeast; score 100 = 6 SD above DMSO. activity score, % at 12 µM. 300,000 compounds, 0.02% hits. AID 1875;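 active means lowest replicate activity score at least 50, where 100 means six control SD above control mean; inconclusive means lowest score under 50 but half or more replicates reach 50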;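 further: yeast exposed to compound for 9 h at 30 °C; higher score means more reporter readthrough which indicates perturbed polyadenylation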
An asterisk follows results filed as active; i = inactive; ? = inconclusive; . = no result given.

SMILES	PKA-R1A act	JMJD2C inh	V-ATPase pHluor	Yeast superoxide	PKA-R2B act	PolyA inhibitor
O=C1c2ccccc2C(Nc2cccnc2)N1Cc1ccccc1 (stereo not given)	1	-7	2	88	0	1
Cc1ccccc1OCC(=O)Nc1cccc(S(=O)(=O)NC2=NCCC2)c1	-2	-3	-2	96	1	.
O=C(O)CCCCCCNS(=O)(=O)c1ccccc1	7	8	2	102	0	-3
CCN(CC)C1=CC2=CC(=C(C#N)C#N)CCC2CC1 (stereo not given)	0	8	219*	134	4	.
COc1cccc(N=c2oc3c(C)ncc(CO)c3cc2C(=O)Nc2ccccc2OC)c1	.	-7	.	.	.	10
CCOc1cc(/C=C2\N=C(SC(C)C(N)=O)N(c3ccc(OC(F)F)cc3)C2=O)ccc1O (stereo not given)	-5	1	-2	95	2	157*
CN1CCN(S(=O)(=O)c2cccc(C(=O)NC3CCCC3)c2)CC1	-3	1	23*	95	3	-6
O=C(CSc1ccccc1)Nc1cccnc1	6	11	14*	106	3	4
CN1C[C@@H]2[C@@H]3C(=O)N(C)C(=O)[C@@H]3[C@](C)(C1=O)N2C(=O)c1ccc(Br)cc1	-5	.	4	.	-9	.
COc1ccc(NC(=S)NC(=O)c2cncc(Br)c2)cc1	-8	1	-1	87	-4	7
O=C(NCCc1ccccc1)C1CCN(c2ncccn2)CC1	-1	-2	14*	68	-1	-5
CCO[C@@H]1OC(C(=O)NC2CC2)=C[C@H](c2c[nH]c3ccccc23)[C@H]1CCCO	3	52*	16	87	-12	17
O=[N+]([O-])c1ccc(/C=[N+](\[O-])[C@@H]2CCCC[C@@H]2/[N+]([O-])=C/c2ccc([N+](=O)[O-])o2)o1	3	89*	-1	105	7	-16
Cc1cccc(NC(=S)N2CCN(Cc3ccccc3)CC2)c1C	-5	2	16*	92	-5	-13
CC(C)C(NC(=O)c1ccccc1)C(=O)NCC(c1ccccc1)N(C)C (stereo not given)	-1	2	-2	108	5	-22
CN(Cc1ccco1)S(=O)(=O)c1ccc(CN2C(=O)c3cccnc3C2=O)s1	-2	-3	13*	122	1	3
CC(=O)N1CC2(CC(c3ccc(Cl)cc3Cl)=NO2)CN1c1cccc(Cl)c1 (stereo not given)	-1	.	1	.	-5	.
COc1ccccc1NC(=O)COC(=O)c1[nH]c(=O)[nH]c(=O)c1N	0	53*	3	84	-5	.
CCCCOc1ccc(C(=O)Nc2ccc(N3CCN(C(C)=O)CC3)cc2)cc1	-19	61*	-2	80	4	-11
O=[N+]([O-])c1ccc(C=NN2CCCCCC2)cc1	12	.	1	.	0	.
Cc1c(C(=O)Nc2nonc2-c2ccc(F)cc2)oc2ccc(F)cc12	-20	-18	-7	158	-2	103*
COc1ccc(N2CC(C(=O)N3CCN(c4ccccc4OC)CC3)CC2=O)cc1 (stereo not given)	-1	29	-2	99	1	-2
Cc1cccc(NC(=O)C2CCCN(S(=O)(=O)c3c(C)nn(C)c3C)C2)n1 (stereo not given)	3	63*	0	99	3	-7
O=C(Nc1ccc(Cl)c(Cl)c1)c1ccc(Cn2cc(Cl)cn2)cc1	5	-9	-4	.	-6	-18
O=C(O)CSc1nnnn1C1CCCCC1	-2	26	2	112	8	-11
SMILES	PKA-R1A act	JMJD2C inh	V-ATPase pHluor	Yeast superoxide	PKA-R2B act	PolyA inhibitor
O=C1OC(C(=O)NCc2ccccc2)Cc2ccccc21 (stereo not given)	-4	3	0	128	-2	13
Cc1ccc(-c2nn3c(C)nnc3s2)cc1NC(=O)CSc1ccc(Cl)cc1	9	2	7	115	-10	88*
COc1ccc(NC(=O)C2CCCCN2N)cc1OCC(C)C (stereo not given)	-12	80*	-1	98	-20	-9
O=C1N[C@@H](Cc2ccccc2)C(=O)N2[C@@H]1C[C@]1(Br)c3ccccc3N(S(=O)(=O)c3ccccc3)[C@H]21	.	1	.	104	.	3
COc1ccccc1C(CC(=O)O)c1ccc2c(c1)OCO2 (stereo not given)	2	5	-2	105	4	-3
CCCCN(C)C1=CC2=CC(=C(C#N)C#N)CCC2CC1 (stereo not given)	-6	11	291*	112	2	21
CCN(CC)S(=O)(=O)c1ccc(NC(=O)c2cnccn2)cc1	-3	7	-2	106	1	-6
COc1ccc(-n2ccn(CC(=O)Nc3ccccc3OC)c(=O)c2=O)cc1	-3	-3	2	105	-11	11
COC(=O)[C@]1(C)N[C@H](CN(C)C(=O)c2ccc(C)cc2)[C@@H]2C(=O)N(Cc3ccccc3)C(=O)[C@@H]21	-3	8	-2	109	-1	.
O=C(NCCc1ccccc1)C1CCN(S(=O)(=O)N2CCCCC2)CC1	3	6	2	92	5	11
CCc1ccc2c(CC(=O)Nc3cccc(S(=O)(=O)N4CCOCC4)c3)coc2c1	-9	-7	1	98	-4	.
CCOc1ccc(C(=O)Nc2cnn(Cc3ccc(Cl)c(Cl)c3)c2)cc1	-13	i	40*	111	1	6
CCC1(C(=O)OC)NC(c2ccco2)C2C(=O)N(c3ccccc3)C(=O)C21 (stereo not given)	0	-5	15*	140	6	11
CCOC(=O)CSC1=NC(=O)/C(=C\c2ccc(Cl)cc2)S1	-1	12	11*	90	-8	1
O=C(COC(=O)Cn1ccc(=O)[nH]c1=O)Nc1ccc(F)cc1	0	4	3	134	-5	.
COc1ccc(/C=C/C(=O)OCC(=O)NC(=O)NC(C)(C)C)cc1	-9	-9	1	92	-2	6
CCc1nnc(N/N=C/c2cc(Br)c(O)cc2O)n1N	1	58*	-1	99	10	-6
Cc1noc(C)c1C(=O)Nc1cccc2ncccc12	-2	2	0	92	2	4
CC(=O)C1=C(O)C(=CC=Cc2ccccc2)OC1=O	-3	.	3	.	-7	.
COc1ccc(S(=O)(=O)N2CCCCC2)cc1NC(=O)CCNC(=O)c1ccc(Br)cc1	1	119	2	108	-4	-7
O=C(O)c1ccc2cccc(O)c2n1	.	4	-4	108	.	12
CC(C)C(NC(=O)c1ccco1)C(=O)NCC(c1ccco1)N(C)C (stereo not given)	-3	-3	16*	94	2	10

Screening results deposited in PubChem BioAssay by several laboratories.
